# Assay results from PubChem BioAssay (NCATS).
# Inconclusive results are not listed. The source made the active and inactive calls. Calls come from the whole dose curve; as a rule, active = well fitted cell-killing curve with a large enough effect; inconclusive = small, poorly fitted or top-dose-only effect; inactive = flat fitted curve, though single readings scatter.
# Experiment: Cell Viability - LYMP2-010 (AID 981); note: nearly all actives have a fitted effect of over 55% in size
# Conditions: LYMP2-010 lymphoblastoid cell viability, qHTS; series mostly up to 92.2 µM; activity, negative = cytotoxicity: at the top concentration
# Description: NIH Chemical Genomics Center [NCGC]
# NIH Molecular Libraries Screening Centers Network [MLSCN]
# National Institutes of Environmental Health Sciences [NIEHS]
# National Toxicology Program [NTP]
# We have developed a 1536-well cell-based assay for quantitative high throughput screening (qHTS) against a number of cell lines to determine in vitro cytotoxicity of small molecules. This particular assay uses a human lymphoblastoid cell line (LYMP2-010) purchased from Coriell Institute for Medical Research.
# NCGC Assay Protocol Summary:
# The CellTiter-Glo luminescent cell viability assay (Promega) is a homogeneous method to measure the number of viable cells in culture. The end point readout of this assay is based on quantitation of intracellular ATP, an indicator of metabolic activity, using the luciferase reaction. Luciferase catalyzes the oxidation of beetle Luciferin to oxyluciferin and light in the presence of ATP. The luminescent signal is proportional to amount of ATP present.
# Using the CellTiter-Glo luminescent cell viability assay, the amount of cellular ATP was measured in the lymphoblastoid cell line with complete culture medium following compound treatment for 24 hours. The assay was performed in opaque white Kalypsys 1536-well plates. In the screen, tetraoctylammonium bromide was used as positive control. Library compounds were measured for their ability to cause acute toxicity in the cell line, as reflected by a decrease in intracellular ATP levels, in a concentration-dependent manner. […] AC50 values were determined from concentration-response data modeled with the standard Hill equation.
# qHTS protocol for CellTiter Glo lymphoblastoid cellular assay
# [Step] [Parameter] [Value] [Description]
# 1. Reagent; 5 uL; 2500 lymphoblastoid cells/well
# 2. Time; 5 hr; 37 C incubation
# 4. Controls; 23 nL; Tetraoctylammonium bromide 6.4pM to 92 uM
# 5. Time; 24 hr; 37 C incubation
# 6. Reagent; 5 uL; CellTiter Glo reagent
# 7. Time; 30 min; Room Temperature
# 8. Detection; Luminescence; Viewlux plate reader
# Keywords: cell viability, cytotoxicity, lymphoblastoid cell line, luminescence, NTPHTS, NTPHTS_NCGC, NIEHS, DSSTox, MLSMR, MLSCN, NIH Roadmap, qHTS, NCGC
# % is set by controls: 0 for no effect and ±100 for the full control effect; potency is the fitted concentration of half-maximal effect.
Structure (SMILES),"activity, negative = cytotoxicity",Potency
COP(=O)(OC)OC=C(Cl)Cl,-18.1% (inactive),–
CC[n+]1c(-c2ccccc2)c2cc(N)ccc2c2ccc(N)cc21,–,12.6 µM (active)
Oc1c(Br)cc(Br)cc1Br,-12.7% (inactive),–
CN(C)C(=S)SSC(=S)N(C)C,–,0.251 µM (active)
C[C@@H]1C[C@@H]([C@H](O)CC2CC(=O)NC(=O)C2)C(=O)[C@@H](C)C1,–,1 µM (active)
COC(=O)C1=C(C)NC(C)=C(C(=O)OC)C1c1ccccc1[N+](=O)[O-],–,39.8 µM (active)
CNC(=O)Oc1cccc2ccccc12,-13% (inactive),–
O=C(CCl)c1ccc(Cl)cc1Cl,–,2.51 µM (active)
Oc1ccc(Cl)cc1Sc1cc(Cl)ccc1O,–,39.8 µM (active)
CCCCCCCCCCCC[N+](C)(C)CCOc1ccccc1,–,39.8 µM (active)
